In PubChem BioAssay (NCATS):
Records with an inconclusive call do not appear. Where a call stands in place of a potency, no number is given. Activity calls are given as the source filed them. Unless noted, the call rests on the fitted dose curve; in most records, active means well fitted curve in the direction sought with a large enough effect; inconclusive means small, poorly fitted or top-dose-only effect, or another doubt; inactive means no such curve, though single readings can be large; an effect the other way counts as inactive or inconclusive.

Experiments:
[1] = Cytotoxicity counterscreen for NFkB agonists and antagonists (AID 624476);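 further: cells exposed to compound for 48 hours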; further: potency means the concentration at half of the fitted maximal effect
[2] = qHTS Assay for Identification of Small Molecule Agonists for NFkB Signaling Pathway. (AID 624478);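 further: compounds tested together with TNF alpha at its EC50 of 10 pM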
Summary of the method: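 Cells carrying an NFkB response element-driven beta-lactamase gene are co-treated with compound and 10 pM TNF alpha for 5 h, and reporter activity is then read as 460 and 530 nm fluorescence.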

[3] = qHTS Assay for Identification of Small Molecule Antagonists for NFkB Signaling Pathway. (AID 624479; calls by dose curve;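 further: pathway stimulated with TNF alpha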; further: potency means the concentration at half of the fitted maximal effect)
[4] = Cell Proliferation Assay against the TMD8 Cell Line (AID 651645); conditions: TMD8 DLBCL cell line proliferation/viability; at 46.1 µM (top of the series) unless noted;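 further: cells exposed to compound for 48 h before reading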
Summary of the method: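 Viability by CellTiter-Glo after 48 h compound exposure of 500 log-phase TMD8 cells per well (RPMI, 5% FBS). Percent activity scaled between DMSO (100%) and 9.2 uM final bortezomib (0%).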

[5] = Cell Proliferation Assay against the HBL1 Cell Line (AID 651646); conditions: HBL1 DLBCL cells; at 46.1 µM (top of the series) unless noted;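 further: cells exposed to compound for 48 h before reading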
Summary of the method: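 500 log-phase HBL1 cells per well in phenol red-free RPMI with 5% FBS were treated with compounds for 48 h at 37 °C, 5% CO2. Viability was read by CellTiter-Glo luminescence, normalized to DMSO (100%) and 9.2 uM bortezomib final (0%).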

[6] = Cell Proliferation Assay against the TMD8 Cell Line (Caspase readout at 8 hrs) (AID 651713); further: potency means the concentration at half of the fitted maximal effect
Summary of the method: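 Percent activity derived from Caspase-Glo signal, DMSO set to 0% and bortezomib (9.2 uM final) to 100%. TMD8 cells were exposed to compound for 8 h in RPMI with 5% FBS.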

[7] = Cell Proliferation Assay against the TMD8 Cell Line (Caspase readout at 16 hrs) (AID 651712); further: potency means the concentration at half of the fitted maximal effect
Summary of the method: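 TMD8 cells (500/well) in phenol-red-free RPMI with glutamine, 5% FBS, were exposed to compounds for 16 h at 37 °C. Caspase 3/7 activation was read by Caspase-Glo luminescence; percent activity normalised to DMSO (0%) and 9.2 uM bortezomib final (100%).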

[8] = qHTS assay for small molecule agonists of the antioxidant response element (ARE) signaling pathway (AID 651741; active means well fitted activation curve with a large enough effect in the signal ratio; the % refers to the signal ratio; further: potency means the concentration at half of the fitted maximal effect)
Summary of the method: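 ARE-bla HepG2 cells (beta-lactamase reporter under ARE control) were plated at 2,000 cells/well, preincubated 5 h at 37 C/5% CO2, then treated with DMSO-dissolved compounds for 16 h at 37 C; LiveBLAzer B/G FRET substrate added, fluorescence read after 2 h at room temperature.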

SMILES | Potency [1] | outcome [2] | Potency [3] | viability (% of control) [4] | viability, percent of control [5] | Potency [6] | Potency [7] | Potency [8]
Fc1ccc(Cl)cc1-c1nc(Nc2ccncc2)c2nccnc2n1 | inactive | inactive | inactive | 98.1% | 93.2% | inactive | – | –
CCN(CCCO)CCCOc1ccc2c(Nc3cc(CC(=O)Nc4cccc(F)c4)[nH]n3)ncnc2c1 | inactive | inactive | inactive | 42.6% | 67.6% | inactive | – | –
Cn1cc(-c2ccc3nnc(C(F)(F)c4ccc5ncccc5c4)n3n2)cn1 | inactive | inactive | inactive | 76.9% | 86.8% | inactive | inactive | –
Nc1nc2[nH]cc(CCc3ccc(C(=O)N[C@@H](CCC(=O)O)C(=O)O)cc3)c2c(=O)[nH]1 | inactive | inactive | inactive | 40% | 74.6% | inactive | inactive | –
Clc1ccc(Nc2nnc(Cc3ccncc3)c3ccccc23)cc1 | inactive | inactive | inactive | 90.1% | 66.3% | inactive | – | –
OCCn1cc(-c2cnc3nnn(Cc4ccc5ncccc5c4)c3n2)cn1 | inactive | inactive | inactive | 75.8% | 79.7% | inactive | – | –
CCc1ccc(CCOc2ccc(CC3SC(=O)NC3=O)cc2)nc1 (stereo not drawn) | inactive | inactive | 16.8 µM (active) | 79.6% | 77.7% | inactive | – | –
COc1nc(-c2ccc3c(c2)OCO3)n(-c2ccc(NC(=O)CSc3ccccc3)cc2)n1 | inactive | inactive | inactive | 60.1% | 68.5% | inactive | – | –
CCC(=O)N[C@H]1CC[C@H](C(=O)N(C)c2ccc(-c3nc4ccccc4o3)cc2)C1 | inactive | inactive | inactive | 77.3% | 74.7% | inactive | inactive | –
CNC(=O)c1ccc(C)c(-n2c(C)cc(OCc3ccc(F)cc3F)c(Br)c2=O)c1 | inactive | inactive | inactive | 53% | 44.5% | inactive | – | –
CC(C)OC(=O)C1=CN(C(=O)c2ccc(F)c(F)c2)CC(C)(C)c2c1[nH]c1ccccc21 | inactive | inactive | inactive | 9.41% | 100% | inactive | – | –
COc1ccc2nc(S(=O)Cc3ncc(C)c(OC)c3C)[nH]c2c1 (stereo not drawn) | inactive | inactive | inactive | 52.2% | 89.4% | inactive | inactive | 27.3 µM (active)
O=C(c1cc(Cc2n[nH]c(=O)c3ccccc23)ccc1F)N1CCN(C(=O)C2CC2)CC1 | inactive | inactive | inactive | 58.9% | 64.8% | inactive | – | –
COc1ccc2c3n(c(=NC(=O)c4cccnc4)nc2c1OC)CCN3 | 1.87 µM (active) | inactive | inactive | 22.1% | 39.3% | inactive | inactive | –
CN[C@@H](C)C(=O)N[C@H]1CCCC[C@H]2CC[C@@H](C(=O)N[C@@H](c3ccccc3)c3cn(CCCCc4ccc(CCCCn5cc([C@@H](NC(=O)[C@@H]6CC[C@@H]7CCCC[C@H](NC(=O)[C@H](C)NC)C(=O)N76)c6ccccc6)nn5)cc4)nn3)N2C1=O | inactive | inactive | inactive | 7.59% | 15.5% | inactive | inactive | –
Nc1nccc(-c2ccc3noc(-c4ccc(Cl)cc4)c3c2)n1 | inactive | inactive | 3.75 µM (active) | 81.3% | 109% | inactive | – | –
CCCc1nc2c(C)cc(-c3nc4ccccc4n3C)cc2n1Cc1ccc(-c2ccccc2C(=O)O)cc1 | inactive | inactive | inactive | 71.5% | 70.6% | inactive | inactive | –
CN([C@@H](Cc1ccc(OS(=O)(=O)c2cccc3cnccc23)cc1)C(=O)N1CCN(c2ccccc2)CC1)S(=O)(=O)c1cccc2cnccc12 | inactive | inactive | inactive | 72.1% | 106% | inactive | inactive | –
CC(c1cc2ccccc2s1)N(O)C(N)=O (stereo not drawn) | inactive | inactive | inactive | 92.3% [at 92.2 µM] | 96.2% [at 92.2 µM] | inactive | – | –
C[C@]12CC[C@H](O)CC1=CC[C@@H]1[C@H]2CC[C@]2(C)C(c3cccnc3)=CC[C@H]12 | inactive | inactive | inactive | 29.5% | 52.7% | inactive | – | –
CC(C)c1onc(-c2c(Cl)cccc2Cl)c1COc1ccc(/C=C/c2cccc(C(=O)O)c2)c(Cl)c1 | 11.8 µM (active) | inactive | 21.1 µM (active) | 89.6% | 75.2% | inactive | – | –
O=C(O)[C@@H](c1ccc(OCc2ccc3ccccc3n2)cc1)C1CCCC1 | inactive | inactive | inactive | 94.6% | 92.8% | inactive | – | –
NC(=O)c1ccc(I)c([N+](=O)[O-])c1 | inactive | inactive | inactive | 92.9% | 76.7% | inactive | – | –
CCOc1cc(C=C2C(=O)N(c3ccccc3)N=C2C)cc(Cl)c1OCC(=O)OC | inactive | inactive | – | 81.8% | 46.9% | – | – | –
CCOc1cc(C(=O)Nc2ccc(Cl)c(-c3nc4ccccc4[nH]3)c2)cc(OCC)c1OCC | inactive | inactive | inactive | 69.8% | 85.2% | inactive | – | –
O=C(C1CC1)N1CC[C@@H](Cn2c(-c3ccc(-c4ccc5occc5c4)cc3)nc3cnccc32)C1 | inactive | inactive | – | 5.56% | 48.4% | 26.4 µM (active) | 8.33 µM (active) | –
Oc1cccc(-c2nc(N3CCOCC3)c3oc4ncccc4c3n2)c1 | 0.0833 µM (active) | inactive | – | 16.2% | 42.6% | – | – | –

SMILES | Potency [1] | outcome [2] | Potency [3] | viability (% of control) [4] | viability, percent of control [5] | Potency [6] | Potency [7] | Potency [8]
O=C1CCCC2=C1C(c1[nH]ncc1Cl)N=C(Nc1nc3ccccc3o1)N2 (stereo not drawn) | inactive | inactive | inactive | 75.7% | 71.6% | inactive | – | –
CN(C(=O)c1ccc(F)cc1C(F)(F)F)C1CCN(c2nnc(-c3ccnn3C)c3ccccc23)CC1 | inactive | inactive | inactive | 70.8% | 65.3% | inactive | – | –
COc1ccc(C2=N[C@H](c3ccc(Cl)cc3)[C@H](c3ccc(Cl)cc3)N2C(=O)N2CCNC(=O)C2)c(OC(C)C)c1 | inactive | inactive | – | 7.72% | 66.4% | – | – | –
CC1(C)Cc2c(-c3ccccc3)c(-c3ccc(Cl)cc3)c(CC(=O)O)n2C1 | 20.9 µM (active) | inactive | 21.1 µM (active) | – | 35.6% | – | – | –
CCCS(=O)(=O)Nc1ccc(F)c(C(=O)c2c[nH]c3ncc(Cl)cc23)c1F | inactive | inactive | 11.9 µM (active) | 68.5% | 70.6% | inactive | – | –
S=C(NCc1ccc2c(c1)OCO2)N1CCN(c2ncnc3c2oc2ccccc23)CC1 | inactive | inactive | – | 26.5% | 40.5% | – | inactive | –
CC(C)(N)C(=O)N[C@H](COCc1ccccc1)C(=O)N1CCC2(CC1)CN(S(C)(=O)=O)c1ccccc12 | inactive | inactive | inactive | 48.1% | 69.2% | inactive | – | –
CCOc1ccc(Cc2cc([C@@H]3O[C@H](CO)[C@@H](O)[C@H](O)[C@@H]3O)ccc2Cl)cc1 | inactive | inactive | – | 87.2% | 94.2% | inactive | inactive | –
CCc1cncnc1N1CCN(Cc2nc3ccc(C(F)(F)F)cc3[nH]2)CC1 | inactive | inactive | inactive | 56.3% | 82.4% | inactive | – | –
CS(=O)(=O)c1cccc(CNc2nc(Nc3ccc4c(c3)CCC(=O)N4)ncc2C(F)(F)F)c1 | inactive | inactive | inactive | – | 120% | inactive | – | –
C[C@]1(c2nc3c(C(N)=O)cccc3[nH]2)CCCN1 | inactive | inactive | – | 57.1% | 89.5% | inactive | inactive | –
CC(=O)NC(C)c1ccc(Oc2ccc(OC(C)C)cc2)cc1 (stereo not drawn) | inactive | inactive | inactive | – | 62.8% | inactive | – | –
Cc1cc(Nc2nc(N[C@@H](C)c3ncc(F)cn3)ncc2Cl)n[nH]1 | inactive | inactive | inactive | 105% | 138% | inactive | – | –
NC(=O)c1ccc(-c2nc(-c3ccc4c(c3)OCO4)c(-c3ccccn3)[nH]2)cc1 | inactive | inactive | inactive | 92.5% | 121% | inactive | – | –
Cc1csc(NC(=O)c2sc3nc4c(c(C(F)(F)F)c3c2N)CCC4)n1 | inactive | inactive | inactive | 64.8% | 60.9% | inactive | – | –
O=C(C=Cc1ccc(/C=C/C(=O)Nc2ccc(C3=NCCN3)cc2)cc1)Nc1ccc(C2=NCCN2)cc1 | inactive | inactive | inactive | 92.1% | 97.4% | inactive | – | –
NC(=O)c1ccc(-c2nc(-c3ccc4c(c3)OCCO4)c(-c3ccccn3)[nH]2)cc1 | inactive | inactive | – | 83.2% | 105% | inactive | inactive | –
CCCn1c(=O)c2[nH]c(C34CC5CC3C[C@@H](C5)C4)nc2n(CCC)c1=O | inactive | inactive | – | 30.5% | 60.2% | inactive | 18.7 µM (active) | –
Cn1cnc2c(F)c(Nc3ccc(Br)cc3Cl)c(C(=O)NOCCO)cc21 | inactive | inactive | inactive | 79.9% | 76.1% | inactive | – | –
COc1cc2c(cc1OC)CN(CCc1ccc(NC(=O)c3cccc4c(=O)c5cccc(OC)c5[nH]c34)cc1)CC2 | inactive | inactive | inactive | 56% | 0.316% | inactive | – | –
COc1c(Cl)cc2c([nH]c3cnccc32)c1NC(=O)c1cccnc1C | inactive | inactive | – | 68.9% | 62.3% | inactive | inactive | –
CCOC(=O)N[C@@H]1CC[C@@H]2[C@@H](C1)C[C@H]1C(=O)O[C@H](C)[C@H]1[C@@H]2C=Cc1ccc(-c2cccc(F)c2)cn1 | inactive | inactive | inactive | 42.8% | – | inactive | – | –
Cc1ccnc(NS(=O)(=O)c2ccc(NC(=O)Nc3ccc(S(=O)(=O)Nc4nccc(C)n4)cc3)cc2)n1 | inactive | inactive | 16.8 µM (active) | 48.6% | – | inactive | – | –
C[C@@H]1CN(Cc2ccc(F)cc2)[C@@H](C)CN1C(=O)c1cc2c(C(=O)C(=O)N(C)C)cn(C)c2cc1Cl | inactive | inactive | inactive | 61.8% | 78.3% | inactive | – | –
CCOc1cc(N2CCC(O)CC2)ccc1Nc1ncc2c(n1)N(C)c1ccccc1C(=O)N2C | inactive | inactive | – | 2.87% | 29% | – | 20.9 µM (active) | –
Cc1cc(-c2nnc3n2CCCCC3)c(C)n1-c1ccc(F)cc1 | inactive | inactive | inactive | 6.21% | 4.79% | inactive | – | –
